IDE exosite inh: insulin-degrading enzyme (human) exo-site inhibition; P14735; purified IDE, FL-6b probe fluorescence polarization; hits give low values; z-score at 20 µM; 6.3% of 17,000 active;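 active = z-score of -3 or lower, meaning strong loss of probe binding signal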;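 note: His-tagged human IDE residues 42-1019 made in E. coli with 30 nM FL-6b probe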
* marks the source's active call; other numbers are inactive results; ! = not active in a repeat. Many of the other results were omitted from the sample, so hits are more common in it than they were.

SMILES | IDE exosite inh
CCCNC(=O)N1[C@@H](CO)[C@@H](c2ccc(-c3ccccc3)cc2)[C@@H]1CNC(C)=O | 0.87
Cc1ccc(S(=O)(=O)N(C)C[C@@H]2OCCCC[C@H](C)Oc3ccc(NC(=O)c4ccncc4)cc3C(=O)N([C@@H](C)CO)C[C@H]2C)cc1 | 1.7
COCC#Cc1ccc([C@@H]2[C@@H](C#N)N(C(=O)NC3CCCC3)[C@@H]2CO)cc1 | 0.24
C/C=C/c1ccc([C@H]2[C@@H](C#N)N(C(=O)Cc3ccccn3)[C@H]2CO)cc1 | -2
CN(C)C(=O)c1ccc(-c2ccc([C@@H]3[C@H](CO)N4CCCCN(Cc5ccncc5)C[C@@H]34)cc2)cc1 | 1.4
O=S(=O)(c1ccccc1F)N1CCCCN2[C@@H](CO)[C@@H](c3ccc(-c4ccccc4)cc3)[C@@H]2C1 | 0.014
CCC(=O)N1CC(=O)N2[C@H](CO)[C@@H](c3ccc(C#Cc4cccc(F)c4)cc3)[C@@H]2C1 | -1.1
Cc1cccc(-c2ccc([C@@H]3[C@@H](CO)N4C(=O)CN(C(=O)c5ccccc5)C[C@H]34)cc2)c1 | -1.4
O=C(c1ccc(F)cc1)N1CC(=O)N2[C@H](CO)[C@H](c3ccc(-c4ccccc4)cc3)[C@H]2C1 | -0.52
O=S(=O)(Cc1ccccc1)N1CCCCN2[C@H](CO)[C@H](c3ccc(C#Cc4ccccc4)cc3)[C@@H]2C1 | 3.7
CS(=O)(=O)N1CC(=O)N2[C@H](C1)[C@H](c1ccc(C#Cc3cccc(F)c3)cc1)[C@@H]2CO | -8.4*
O=S(=O)(c1ccccc1)N1CC2(C1)[C@H](c1ccccc1)[C@@H](CO)N2CC1CCOCC1 | -0.65
CN(C)C(=O)c1ccc(-c2ccc(C3[C@H]4CNC[C@@H]3N4Cc3ccccn3)cc2)cc1 (stereo partly drawn) | 0.14
CC(=O)NC[C@H]1[C@@H](c2ccc(-c3cccc(F)c3)cc2)[C@@H](CO)N1C(C)=O | 2.1
COCC(=O)NC[C@@H]1N[C@@H](CO)[C@H]1c1ccc(C2=CCCCC2)cc1 | 1.9
O=C(c1ccc(F)cc1)N1C[C@@H]2N[C@H](C1)C2c1ccc(-c2ccccc2F)cc1 (stereo partly drawn) | -4.1*!
Cc1ccccc1-c1ccc([C@@H]2[C@@H](CO)N3CCCCN(C(=O)Nc4cccc(F)c4)C[C@@H]23)cc1 | -1.5
CN(C)C(=O)C[C@H]1C=C[C@H](NC(=O)c2ccc(F)cc2)[C@H](CO)O1 | 2
CC(C)C#Cc1ccc([C@H]2[C@@H](CO)N3C(=O)CN(C(=O)C4CCCCC4)C[C@@H]23)cc1 | 0.24
Cc1cccc(-c2ccc([C@H]3[C@@H](CO)N4CCCCN(C(=O)c5ccc6c(c5)OCO6)C[C@@H]34)cc2)c1 | 3
CCN(C[C@H]1N[C@H](CO)[C@@H]1c1ccc(-c2cccc(F)c2)cc1)C(=O)CN(C)C | -0.31
CCCNC(=O)N1CC(=O)N2[C@H](CO)[C@@H](c3ccc(C#Cc4cccc(F)c4)cc3)[C@@H]2C1 | -6.4*
COc1cccc(S(=O)(=O)N2C[C@@H]3N[C@H](C2)C3c2ccc(-c3ccccc3F)cc2)c1 (stereo partly drawn) | 0.57
Cc1cccc(-c2ccc([C@H]3[C@@H](CO)N4CCCCN(C(=O)NC(C)C)C[C@H]34)cc2)c1 | -13*
COc1cccc(-c2ccc([C@H]3[C@H](C#N)N(C(=O)Cc4ccccc4)[C@H]3CO)cc2)c1 | -3*
SMILES | IDE exosite inh
O=C(c1ccc(F)cc1)N1C[C@@H]2N[C@H](C1)C2c1ccc(-c2cncnc2)cc1 (stereo partly drawn) | 3.3
COc1ccc(C#Cc2ccc([C@@H]3[C@@H](CO)N4CCCCN(C)C[C@@H]34)cc2)cc1 | 0.079
C[C@@H]1CN([C@H](C)CO)C(=O)c2cc(N(C)C)ccc2O[C@@H](C)CCCCO[C@H]1CN(C)S(=O)(=O)c1ccc(F)cc1 | 0.17
C/C=C/c1ccc([C@@H]2[C@@H](C#N)N(c3ncc(CC)s3)[C@H]2CO)cc1 | -1.1
COc1ccccc1CNC(=O)C[C@@H]1CC[C@@H]2[C@@H](COc3ccc(NC(C)=O)cc3C(=O)N2C)O1 | 1.8
COc1cccc(-c2ccc([C@H]3[C@@H](CO)N4CCCCN(Cc5cncnc5)C[C@@H]34)cc2)c1 | -2.7
COCC#Cc1ccc([C@@H]2[C@@H](CO)N3CCCCN(Cc4cncnc4)C[C@@H]23)cc1 | -1.5
O=C(c1ccc2c(c1)OCO2)N1CC(=O)N2[C@H](CO)[C@@H](c3ccc(C#CCC4CCCC4)cc3)[C@@H]2C1 | 2.4
COc1ccccc1-c1ccc(C2[C@@H]3CN(C(=O)c4ccncc4)C[C@H]2N3)cc1 (stereo partly drawn) | -7.3*!
COCC#Cc1ccc([C@H]2[C@@H](CO)N3C(=O)CN(C(=O)C4CC4)C[C@@H]23)cc1 | 0.2
O=C(Nc1cccc(F)c1)N1CCCCN2[C@@H](CO)[C@H](c3ccc(C#Cc4cccnc4)cc3)[C@@H]2C1 | 0.046
COc1ccc(S(=O)(=O)N2CCCCN3[C@H](CO)[C@@H](c4ccc(C#CC5CC5)cc4)[C@H]3C2)cc1 | 3.2
CS(=O)(=O)N1CC(=O)N2[C@H](C1)[C@H](c1ccc(Br)cc1)[C@@H]2CO | 0.089
N#C[C@@H]1[C@H](c2ccccc2-c2ccc(F)cc2)[C@H](CO)N1C(=O)NC1CCCCC1 | -0.19
Cc1cccc(-c2ccc([C@@H]3[C@H](CO)N4CCCCN(C(=O)c5ccncc5)C[C@@H]34)cc2)c1 | -12*
COc1cccc(C#Cc2ccc([C@@H]3[C@@H](CO)N(C(=O)C4CCCCC4)[C@H]3C#N)cc2)c1 | 4.7
